# In PubChem BioAssay (NCATS):
# Inconclusive results are not listed. Entries that show only a call come without a potency. Calls of active or inactive are those of the source. Calls follow the shape of the dose curve; as a rule, active = well fitted curve in the direction sought with a large enough effect; inconclusive = small, poorly fitted or top-dose-only effect, or another doubt; inactive = no such curve, though single readings can be large; an effect the other way counts as inactive or inconclusive.
# Legend:
# [1] = Quantitative High-Throughput drug screen in 47 multiple myeloma cell lines against the NCATS MIPE library collection: JJN3_DSMZ cell viability assay (AID 1918966; also: nearly all actives have a fitted effect of over 50% in size; also: potency is read from the fitted curve at half-maximal effect)
# How it was run: (§1)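 CellTiter-Glo ATP luminescence gave viability after 48 h compound treatment at 37C of 500 multiple myeloma cells per well. Normalisation used DMSO-only wells as 100% and media-only wells as 0% viability; primary qHTS of approved and investigational drugs.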
# [2] = Quantitative High-Throughput drug screen in 47 multiple myeloma cell lines against the NCATS MIPE library collection: H1112_PLB cell viability assay (AID 1918967; also: nearly all actives have a fitted effect of over 30% in size; also: potency is read from the fitted curve at half-maximal effect)
# How it was run: as §1
# [3] = Quantitative High-Throughput drug screen in 47 multiple myeloma cell lines against the NCATS MIPE library collection: KMS27_JCRB cell viability assay (AID 1918970); also: nearly all actives have a fitted effect of over 30% in size; also: potency is read from the fitted curve at half-maximal effect
# How it was run: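 Each line is seeded at 500 cells per well and treated with library compounds for 48 hours under 37 °C, 5% CO2. CellTiter-Glo is then added for 5 min at room temperature before median relative luminescence is recorded.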
# [4] = Quantitative High-Throughput drug screen in 47 multiple myeloma cell lines against the NCATS MIPE library collection: KMS12BM_JCRB cell viability assay (AID 1918971); also: nearly all actives have a fitted effect of over 35% in size; also: potency is read from the fitted curve at half-maximal effect
# How it was run: (§2)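 Myeloma cells (500 per well) were exposed to MIPE 4.0 compounds by pin transfer and incubated 48 hours at 37C, 5% CO2. Viability was read as ATP by CellTiter-Glo luminescence, normalised to DMSO (100%) and media-only (0%) wells.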
# [5] = Quantitative High-Throughput drug screen in 47 multiple myeloma cell lines against the NCATS MIPE library collection: KMS12PE_JCRB cell viability assay (AID 1918972); also: nearly all actives have a fitted effect of over 30% in size; also: potency is read from the fitted curve at half-maximal effect
# How it was run: as §1
# [6] = Quantitative High-Throughput drug screen in 47 multiple myeloma cell lines against the NCATS MIPE library collection: KMS20_JCRB cell viability assay (AID 1918973); also: nearly all actives have a fitted effect of over 45% in size; also: potency is read from the fitted curve at half-maximal effect
# How it was run: as §1
# [7] = Quantitative High-Throughput drug screen in 47 multiple myeloma cell lines against the NCATS MIPE library collection: KMS26_JCRB cell viability assay (AID 1918975); also: nearly all actives have a fitted effect of over 45% in size; also: potency is read from the fitted curve at half-maximal effect
# How it was run: as §2
# [8] = Quantitative High-Throughput drug screen in 47 multiple myeloma cell lines against the NCATS MIPE library collection: MMM1_PLB cell viability assay (AID 1918976); also: potency is read from the fitted curve at half-maximal effect; nearly all actives have a fitted effect of over 35% in size
# How it was run: (§3)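 ATP-based CellTiter-Glo luminescence after 48 h drug exposure (37 °C, 5% CO2) of 500 myeloma cells per well. DMSO-only wells set 100% viability, media-only wells 0%; MIPE 4.0 library added by pin tool.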
# [9] = Quantitative High-Throughput drug screen in 47 multiple myeloma cell lines against the NCATS MIPE library collection: OCIMY1_PLB cell viability assay (AID 1918979); also: nearly all actives have a fitted effect of over 35% in size; also: potency is read from the fitted curve at half-maximal effect
# How it was run: as §3
# [10] = Quantitative High-Throughput drug screen in 47 multiple myeloma cell lines against the NCATS MIPE library collection: MM1R_ATCC cell viability assay (AID 1918981); also: nearly all actives have a fitted effect of over 35% in size; also: potency is read from the fitted curve at half-maximal effect
# How it was run: as §3
# [11] = Quantitative High-Throughput drug screen in 47 multiple myeloma cell lines against the NCATS MIPE library collection: LP1_DSMZ cell viability assay (AID 1918982); also: nearly all actives have a fitted effect of over 35% in size; also: potency is read from the fitted curve at half-maximal effect
# How it was run: as §3
# [12] = Quantitative High-Throughput drug screen in 47 multiple myeloma cell lines against the NCATS MIPE library collection: KMS28PE_JCRB cell viability assay (AID 1918983); also: nearly all actives have a fitted effect of over 35% in size; also: potency is read from the fitted curve at half-maximal effect
# How it was run: as §3
# [13] = Quantitative High-Throughput drug screen in 47 multiple myeloma cell lines against the NCATS MIPE library collection: OCIMY7_PLB cell viability assay (AID 1918987); also: nearly all actives have a fitted effect of over 65% in size; also: potency is read from the fitted curve at half-maximal effect
# How it was run: as §3
# [14] = Quantitative High-Throughput drug screen in 47 multiple myeloma cell lines against the NCATS MIPE library collection: KMS21BM_JCRB cell viability assay (AID 1918974); details: ATP luminescence, 48 h; viability: at 45.8 µM (top of the series) unless noted
# How it was run: as §1
# [15] = Quantitative High-Throughput drug screen in 47 multiple myeloma cell lines against the NCATS MIPE library collection: MOLP8_DSMZ cell viability assay (AID 1918977); also: nearly all actives have a fitted effect of over 45% in size; also: potency is read from the fitted curve at half-maximal effect
# How it was run: as §3
# [16] = Quantitative High-Throughput drug screen in 47 multiple myeloma cell lines against the NCATS MIPE library collection: MM1S_ATCC cell viability assay (AID 1918980); also: nearly all actives have a fitted effect of over 45% in size; also: potency is read from the fitted curve at half-maximal effect
# How it was run: as §3
# [17] = Quantitative High-Throughput drug screen in 47 multiple myeloma cell lines against the NCATS MIPE library collection: Karpas25_ECACC cell viability assay (AID 1918968; also: nearly all actives have a fitted effect of over 35% in size)
# How it was run: as §1
# [18] = Quantitative High-Throughput drug screen in 47 multiple myeloma cell lines against the NCATS MIPE library collection: NCIH929_DSMZ cell viability assay (AID 1918978); also: nearly all actives have a fitted effect of over 35% in size; also: potency is read from the fitted curve at half-maximal effect
# How it was run: as §3
# [19] = Quantitative High-Throughput drug screen in 47 multiple myeloma cell lines against the NCATS MIPE library collection: L363_DSMZ cell viability assay (AID 1918984); also: nearly all actives have a fitted effect of over 40% in size
# How it was run: as §3
# [20] = Quantitative High-Throughput drug screen in 47 multiple myeloma cell lines against the NCATS MIPE library collection: KMS34_JCRB cell viability assay (AID 1918985); also: nearly all actives have a fitted effect of over 40% in size
# How it was run: as §3
Structure (SMILES),Potency [1],Potency [2],Potency [3],Potency [4],Potency [5],Potency [6],Potency [7],Potency [8],Potency [9],Potency [10],Potency [11],Potency [12],Potency [13],viability [14],Potency [15],Potency [16],Potency [17],Potency [18],Potency [19],Potency [20]
Nc1nc2[nH]cc(CCc3ccc(C(=O)N[C@@H](CCC(=O)O)C(=O)O)cc3)c2c(=O)[nH]1,9.35 µM (active),6.62 µM (active),18.7 µM (active),20.9 µM (active),1.32 µM (active),inactive,inactive,2.09 µM (active),inactive,inactive,inactive,inactive,inactive,–,–,–,–,–,–,–
COc1ccccc1-c1cccc(-c2c(O)c3cc(C#N)c(Cl)cc3[nH]c2=O)c1,inactive,inactive,42.9 µM (active),–,48.1 µM (active),inactive,inactive,–,inactive,inactive,–,inactive,–,162% [at 92.2 µM] (active),inactive,inactive,–,–,–,–
Cc1cnc(NC(=O)C2=C(O)c3ccccc3S(=O)(=O)N2C)s1,inactive,inactive,inactive,inactive,–,–,inactive,–,inactive,inactive,–,inactive,–,–,inactive,–,inactive,inactive,–,–
N[C@@H]1CONC1=O,inactive,inactive,inactive,inactive,inactive,inactive,inactive,–,inactive,inactive,–,–,–,–,–,inactive,inactive,–,inactive,inactive
COc1cc2nccc(Oc3ccc(NC(=O)NC4CC4)c(Cl)c3)c2cc1C(N)=O,1.48 µM (active),2.96 µM (active),3.32 µM (active),5.9 µM (active),0.833 µM (active),13.2 µM (active),23.5 µM (active),–,20.9 µM (active),1.18 µM (active),20.9 µM (active),13.2 µM (active),–,–,13.2 µM (active),0.264 µM (active),–,–,inactive,–
Cc1cc2c(C(C)C)c(O)c(O)c(C=O)c2c(O)c1-c1c(C)cc2c(C(C)C)c(O)c(O)c(C=O)c2c1O,18.7 µM (active),18.7 µM (active),6.62 µM (active),14.8 µM (active),7.43 µM (active),11.8 µM (active),14.8 µM (active),18.7 µM (active),14.8 µM (active),13.2 µM (active),–,18.7 µM (active),8.33 µM (active),–,–,16.6 µM (active),–,9.35 µM (active),–,–
CC1(C)SCCN(S(=O)(=O)c2ccc(OCC#CCO)cc2)[C@@H]1C(=O)NO,inactive,inactive,inactive,–,–,–,2.96 µM (active),1.87 µM (active),inactive,–,16.6 µM (active),–,5.26 µM (active),–,–,–,–,–,–,–
